The list is not random: actives were taken first. Their share in the collection is about 3.7%.
PTHR1 agonist: agonists of human PTHR1 parathyroid hormone receptor. Q03431. HEK293 GP2 PTHR1 cells, GloSensor cAMP luminescence, 1 h. 0.075% of 410,000 active. AID 743266. Potency, µM (top dose mostly 115 µM), usual class: activators; also: nearly all actives have a fitted effect of over 55% in size
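HEK-293-derived GP2 cells expressing PTHR1 and a GloSensor cAMP reporter, 3,000/well, plated overnight, given luciferin plus IBMX (each 0.5 mM as added) for 1 h at 37 °C, then compound for 1 h at 37 °C. Luminescence was read after 15 min at room temperature.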
BRCA1 expr up: BRCA1 expression activation | MCF7-BRCA1-FFLuc reporter, luminescence, 48 h; response scale: scaled: vehicle 0%, 10 µM genistein 100% | Potency, µM (top dose mostly 46.1 µM), hits mostly activators | 1.1% of 380,000 active | AID 624202; also: nearly all actives have a fitted effect of over 80% in size
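MCF7-BRCA1-FFLuc cells, 2000/well in phenol-red-free MEM, attached 2 h then treated 48 h at 37 C. Luciferase luminescence read 15 min after reagent; normalized to genistein maximum activation (10microM) and DMSO, concentration-response fitted.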
RGS4 inhibitor: blocks human RGS4-accelerated GTP hydrolysis | Transcreener GDP fluorescence polarization, RGS4-accelerated GTP hydrolysis | 0.039% of 390,000 active | Potency, µM (highest dose often 114 µM), usual class: inhibitors; also: nearly all actives have a fitted effect of over 75% in size
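MLSMR compounds (23 nl, pin-transferred) preincubated 10 min at room temperature with a 500nM (2x) first reagent, then RGS4 at 900nM (2x) plus Transcreener GDP mix added; fluorescence polarization (620/688 nm) read before and after 90 min at 30 °C.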
D3 ag: agonists of human D3 dopamine receptor | P35462 | D3R DiscoveRx beta-arrestin cells, luminescence, 90 min | max activation, % | 0.58% of 410,000 active; in the data active = max activation above about 30%
Target sequence (P35462 whole entry, looked up): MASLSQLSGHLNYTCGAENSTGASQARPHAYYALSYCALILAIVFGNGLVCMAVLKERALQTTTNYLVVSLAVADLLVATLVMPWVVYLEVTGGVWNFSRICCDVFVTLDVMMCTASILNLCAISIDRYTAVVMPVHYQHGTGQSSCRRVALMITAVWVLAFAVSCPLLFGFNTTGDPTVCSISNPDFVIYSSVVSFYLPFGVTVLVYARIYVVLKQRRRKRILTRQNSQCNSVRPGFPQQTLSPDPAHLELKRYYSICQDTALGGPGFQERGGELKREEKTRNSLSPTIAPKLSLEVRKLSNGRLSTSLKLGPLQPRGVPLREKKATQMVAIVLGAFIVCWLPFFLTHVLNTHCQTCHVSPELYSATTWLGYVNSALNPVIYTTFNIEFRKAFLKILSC
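Agonist-mode cell screen: cells plated at 1500/well and incubated overnight at 37 °C, then exposed to library compounds for 90 min at 37 °C. Detection reagent was added for 30–60 min at room temperature, and luminescence was read.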
D3 antag: D3 dopamine receptor (human) antagonism. P35462. max response, negative = inhibition, %. AID 652054. D3R cells, DiscoveRx beta-arrestin luminescence, antagonist mode; hits give low values. 2.5% of 360,000 active; in the data active = max response below about -50%; inconclusive = no clear call, values can overlap the other calls
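Cells expressing the human receptor were seeded at 1500 cells/well, incubated overnight at 37 degrees C in 5% CO2, then exposed to library compounds with dopamine controls for 90 minutes at 37 degrees C before luminescent detection.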
B2AR arrestin: agonists driving beta-arrestin recruitment to human beta2-adrenergic receptor; P07550; beta-arrestin recruitment to beta2AR, cell-based reporter; Potency, µM (top dose mostly 46.1 µM), actives largely listed as activators; 0.02% of 330,000 active; AID 492947; also: nearly all actives have a fitted effect of over 65% in size
A number is an active result; - = inactive; ? = inconclusive; . = not tested or not shown; [ ] = another dose, or the depositor's remark. Unless noted, calls follow the shape of the dose curve; as a rule, active = well fitted curve in the direction sought with a large enough effect; inconclusive = small, poorly fitted or top-dose-only effect, or another doubt; inactive = no such curve, though single readings can be large; an effect the other way counts as inactive or inconclusive.

SMILES	PTHR1 agonist	BRCA1 expr up	RGS4 inhibitor	D3 ag	D3 antag	B2AR arrestin
Cn1c(=O)c2c(nc(N3CCNCC3)n2Cc2cccc3ccccc23)n(C)c1=O	-	-	-	-	-68.8	-
O=C1C2C3C=CC(C4CC34)C2C(=O)N1CCCCN1CCN(c2ccc(F)cc2)CC1 (stereo not drawn)	-	-	-	-	-85	.
C[C@@H]1CN([C@H](C)CO)S(=O)(=O)c2ccc(-c3ccc(C(=O)N(C)C)cc3)cc2O[C@H]1CN(C)C(=O)Cc1ccccn1	-	-	.	-	-	.
CCOc1cc(/C=N/N=C2/NC(=O)C(CC(=O)O)S2)ccc1OCc1ccc(Cl)cc1Cl (stereo not drawn)	-	-	?	-	-	-
Cc1ccc(Cl)c(NC(=O)COC(=O)c2ccccc2C(=O)c2ccc(Cl)c([N+](=O)[O-])c2)c1Cl	-	-	-	-	-71.1	-
CCOC(=O)C1CCN(Cc2cccc(Oc3ccc(Cl)cc3)c2)CC1	-	-	-	-	?	-
CCOC(=O)C1=CCN(S(=O)(=O)c2ccccc2C)C1c1cccc(F)c1 (stereo not drawn)	-	-	.	-	-	.
O=C(Cn1nnc(-c2ccccc2)n1)N/N=C/c1cc([N+](=O)[O-])ccc1O	-	-	-	-	-76.5	-
CCCc1noc(-c2ccc(N3CCCCC3)c([N+](=O)[O-])c2)n1	-	7.08µM	-	-	.	.
C/C(=N\NC(=O)c1ccc(F)cc1)c1ccc(NC(=O)Cc2ccccc2)cc1	-	-	-	-	?	-
Cc1cc([N+](=O)[O-])ccc1NC(=O)CSc1nnc(C)n1C	-	-	-	-	-	-
CC(C)NC(=O)C1(C)CCN1C(=O)c1ccc(F)c(Cl)c1 (stereo not drawn)	-	-	.	-	-	.
COc1ccc(NC(=O)C2(C)Cc3c(-c4ccc5c(c4)OCO5)ccnc3O2)cn1 (stereo not drawn)	-	-	.	-	-53.3	.
CC(CN1CCOCC1)OC(=O)C(C)(c1ccccc1)c1ccccc1 (stereo not drawn)	-	-	-[11.4 µM]	-	?	-
CCOC(=O)c1cnc2ccc(OC(F)(F)F)cc2c1Nc1ccccc1C(=O)O	-	-	-	31	.	.
COc1ccc(NC(=O)Nc2ccc(O)c3ccccc23)cc1	-	-	?	32.6	-	.
CN(Cc1ccccc1)Cc1ccccc1	.	.	.	-	.	.
COC(=O)c1c(C)cc(O)c(C=O)c1O	-	-	-	-	-52.8	.
CC(C)=C(NC(=O)c1ccccc1)C(=O)Nc1cccc(C(=O)O)c1	-	-	-	-	-	-
Cc1ccccc1CN1CCN(CC2CC2)CC1CCO (stereo not drawn)	-	-	-	-	-82	-
CS(=O)(=O)N1CCN(C/C=C/c2ccccc2)CC1	-	-	-	-	-	-
COC(=O)CN1C(C)=Nc2ccc(C)cc2C1c1ccccc1 (stereo not drawn)	-	-	-	-	-	-
CCOC(=O)c1c(C)[nH]c(C(=O)OCc2csc(CC(=O)Nc3ccccc3C)n2)c1C	-	-	-	35.6	-	-
OC(COC1CCCCC1)CN1CCN(c2ccccc2)CC1 (stereo not drawn)	-	-	-	-	-61	-
CC(C)NC(=O)N(C)C[C@@H]1Oc2cc(C#Cc3ccccn3)ccc2S(=O)(=O)N([C@@H](C)CO)C[C@H]1C	-	-	.	-	-	.
SMILES	PTHR1 agonist	BRCA1 expr up	RGS4 inhibitor	D3 ag	D3 antag	B2AR arrestin
Cc1ccc(NC(=O)c2ccc(Br)o2)c([N+](=O)[O-])c1	-	-	-	-	-	.
O=C(NNC(=O)C1CCN(c2ncccn2)CC1)c1ccc(Cl)cc1	-	-	-	-	-	-
Cc1ccc(NC(=S)NC(=O)c2ccc(-c3ccc(Cl)cc3)o2)c(O)c1	-	-	-	-	-100.5	-
CC1CCCN(CCCNC(=O)c2cc3c(s2)-c2ccccc2OC3)C1 (stereo not drawn)	-	-	-	-	?	-
CCOC(=O)CSc1nc2cc(OC)c(OC)cc2cc1C#N	.	?	-	.	.	.
Cc1cc(C)c2c(=O)n(CC(=O)NCCCN3CCN(c4ccccc4F)CC3)sc2n1	-	-	-	-	-70	-
Cc1cccc(C(=O)NCCC(=O)NCc2ccccc2Cl)c1	-	-	-	-	-	-
